This is a sample that favours compounds with a hit; in the whole collection about 28% have one here.
CYP2C9 inhib: inhibitors of human CYP2C9 | inhibition, % at 5 µM | actives 20% (n = 96,000) | P11712 | CYP2C9 Supersomes, luciferin-H conversion, luminescence | AID 777;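 active = blocking of liver enzyme CYP2C9 beyond about 50% at 5 µM, limit read from the data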
Target sequence (P11712 whole entry, looked up): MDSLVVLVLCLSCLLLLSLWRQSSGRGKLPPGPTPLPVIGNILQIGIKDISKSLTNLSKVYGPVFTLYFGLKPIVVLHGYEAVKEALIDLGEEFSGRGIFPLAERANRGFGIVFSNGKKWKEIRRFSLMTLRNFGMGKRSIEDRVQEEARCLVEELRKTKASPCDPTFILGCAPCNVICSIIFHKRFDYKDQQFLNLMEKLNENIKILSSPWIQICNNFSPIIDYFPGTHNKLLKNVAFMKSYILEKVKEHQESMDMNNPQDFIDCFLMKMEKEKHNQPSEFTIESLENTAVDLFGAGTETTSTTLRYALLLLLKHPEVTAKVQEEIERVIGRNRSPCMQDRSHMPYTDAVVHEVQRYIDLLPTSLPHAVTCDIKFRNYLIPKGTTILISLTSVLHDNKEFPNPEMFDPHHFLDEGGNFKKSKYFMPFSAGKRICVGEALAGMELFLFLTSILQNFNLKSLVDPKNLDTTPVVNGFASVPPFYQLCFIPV
PLK1 PBD inh: blocks phosphopeptide binding to human Plk1 polo box domain. Plk1 PBD phosphopeptide binding, fluorescence polarization. inhibition, %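 (tested at about 20 µM)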. actives 0.13% (n = 97,000). AID 693; in the data active = inhibition above about 34%, passing the limit was not always enough
PLK1 inh: inhibitors of human PLK1 kinase; P53350; actives 0.53% (n = 97,000); AID 619; recombinant PLK1 kinase, TR-FRET peptide phosphorylation; inhibition, % at 10 µM;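 active = inhibition of 50% or more in the single-concentration screen; inactive = inhibition below 50%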;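 note: 0% = DMSO max control and 100% = H-89 dihydrochloride min control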
CYP2C19 activ: cytochrome P450 2C19 (human) activation; 96,000 tested, under 10 active; recombinant CYP2C19, luciferin-H EGE luminescence; stronger effect = higher value; 0 = fully inhibited enzyme, 1 = untreated enzyme; AID 1025; P33261; activation factor at 5 µM;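 active = activation factor of at least 2 at 5 µM in the primary screen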;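 note: 0 = wells with 2.5 mM tranylcypromine and 1 = vehicle-only wells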
CYP2C9 activ: increases human cytochrome P450 2C9 activity; P11712; recombinant CYP2C9, luciferin-H conversion, luminescence; stronger effect = higher value; factor 1 = untreated enzyme, 0 = blocked; activation factor at 5 µM; actives 1.4% (n = 96,000);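 active = activation factor of 2 or more for CYP2C9 at a 5 µM dose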;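 note: 0 = sulfaphenazole-blocked wells and 1 = vehicle-only wells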
CYP2C19 inhib: inhibitors of human CYP2C19; P33261; CYP2C19 Supersomes, luciferin-H EGE luminescence, 30 min; inhibition, % at 5 µM; actives 21% (n = 96,000);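 active = CYP2C19 inhibition above a set limit at 5 µM in the primary screen, cut at about 50% in these data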;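 note: plate controls were negative control wells for no effect and 2.5 mM tranylcypromine positive control for full effect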
Numbers without * were called inactive.

CCCCn1ccc(=O)c2c(C(F)(F)F)nccc21 was read as CYP2C9 inhib -6, PLK1 PBD inh 0, PLK1 inh -6, CYP2C19 activ 1.1, CYP2C9 activ 1.1 and CYP2C19 inhib -8.
`COc1cc(NC(=O)C2CCCCC2)c(OC)cc1NC(=O)c1ccco1` gave CYP2C9 inhib 47, PLK1 PBD inh -6, PLK1 inh -12, CYP2C19 activ 0.4, CYP2C9 activ 0.5 and CYP2C19 inhib 62*.
`O=C(O)CSc1nnc(CNc2cccc(C(F)(F)F)c2)n1Cc1ccco1` gave CYP2C9 inhib -25, PLK1 PBD inh -10, PLK1 inh -7, CYP2C19 activ 1.2, CYP2C9 activ 1.2 and CYP2C19 inhib -24.
`CCCc1nc(NC(C)=O)c(C#N)c(-c2ccco2)c1CC` gave CYP2C9 inhib 34, CYP2C19 activ 0.8, CYP2C9 activ 0.7 and CYP2C19 inhib 17.
`CC(C)Cn1c(-c2cccs2)nc2ccccc21` gave CYP2C9 inhib -1, PLK1 PBD inh -1, PLK1 inh -8, CYP2C19 activ 0.7, CYP2C9 activ 1 and CYP2C19 inhib 31.
For Cn1c(SCC(=O)NCc2ccc(F)cc2)nc2ccccc21 the results were CYP2C9 inhib -214, PLK1 PBD inh -15, PLK1 inh 11, CYP2C19 activ 0.7, CYP2C9 activ 3.1* and CYP2C19 inhib 30.
For CCOc1ccc(S(=O)(=O)N2CCN(c3ccc(C)cc3C)CC2)cc1 the results were CYP2C9 inhib 80*, PLK1 PBD inh -7, PLK1 inh -19, CYP2C19 activ 0.5, CYP2C9 activ 0.2 and CYP2C19 inhib 54*.
Screening Cc1cccc(NC(=O)C2=C(O)c3ccccc3N(C)S2(=O)=O)c1 returned CYP2C9 inhib 41, PLK1 PBD inh -5, PLK1 inh -17, CYP2C19 activ 1.1, CYP2C9 activ 0.6 and CYP2C19 inhib -5.
`O=c1[nH]n(CC2COC3(CCCCC3)O2)c(=O)c2ccccc12` (stereo not drawn) gave CYP2C9 inhib 47, PLK1 PBD inh -4, PLK1 inh -4, CYP2C19 activ 0.2, CYP2C9 activ 0.5 and CYP2C19 inhib 76*.
Cc1cccc(NC(=O)CNc2cc(C)ccc2C)c1 was read as CYP2C9 inhib 26, PLK1 PBD inh -9, PLK1 inh -8, CYP2C19 activ 0.2, CYP2C9 activ 0.7 and CYP2C19 inhib 84*.
`COc1ccc(S(=O)(=O)N(Cc2ccccc2)Cc2nc(-c3ccccc3)no2)cc1` gave CYP2C9 inhib 92*, PLK1 PBD inh 13, PLK1 inh -15, CYP2C19 activ 0.1, CYP2C9 activ 0.1 and CYP2C19 inhib 87*.
COCCNC(=O)COC(=O)CSCc1nc2ccccc2s1 was read as CYP2C9 inhib 0, PLK1 PBD inh 19, PLK1 inh -13, CYP2C19 activ 0.9, CYP2C9 activ 1 and CYP2C19 inhib 9.
Screening CC(C)OC(=O)/C(=C\C=C\c1ccccc1)NC(=O)c1ccccc1 returned CYP2C9 inhib 9, PLK1 PBD inh 26, PLK1 inh -7, CYP2C19 activ 0.9, CYP2C9 activ 0.9 and CYP2C19 inhib 9.
For O=C(Nc1ccc2nc(-c3ccc(Br)o3)[nH]c2c1)c1cccs1 the results were CYP2C9 inhib 67*, PLK1 PBD inh 3, PLK1 inh -7, CYP2C19 activ 0.5, CYP2C9 activ 0.3 and CYP2C19 inhib 45.
`COC(=O)c1cccc(S(=O)(=O)N(Cc2ccco2)Cc2cc3cc(OC)ccc3[nH]c2=O)c1` gave CYP2C9 inhib 23, PLK1 PBD inh -22, PLK1 inh 2, CYP2C19 activ 0.8, CYP2C9 activ 0.8 and CYP2C19 inhib 24.
COc1ccc(C2=NOC(Cn3c(Cc4ccc(Cl)cc4)nc4c3c(=O)n(C)c(=O)n4C)C2)cc1 (stereo not drawn) was read as CYP2C9 inhib 82*, PLK1 PBD inh 15, PLK1 inh -1, CYP2C19 activ 0.3, CYP2C9 activ 0.2 and CYP2C19 inhib 74*.
Cc1nn(C)c(C)c1/C=C1/SC(=S)NC1=O was read as CYP2C9 inhib 23, PLK1 PBD inh -9, PLK1 inh -12, CYP2C19 activ 1, CYP2C9 activ 0.8 and CYP2C19 inhib 0.
